Reference: PubChem BioAssay
Active and inactive are the calls of the source. Unless noted, how the calls were made is not given here.

Assays:
[1] = compounds binding Alexa647 anti-His antibody – biochemical, small-molecule microarray, 635 nm fluorescence, artefact control for SMM control protein annotation, primary screen (AID 1128); details: higher = more signal;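 further: score merges feature fluorescence with signal-to-noise for each printed compound spot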
[2] = test system: Human papillomavirus type 1a E7 protein (residues 1-88); assay: HPV1a E7 small-molecule binders, primary screen, biochemical, small-molecule microarray, residues 1-88, 635 nm (AID 1129); details: small-molecule microarray binding, fluorescence 635 nm; higher = more signal
[3] = target: Focal adhesion kinase 1 (Homo sapiens) (UniProt Q05397); assay: PTK2 protein binding on printed compound slides – biochemical, small-molecule microarray, 635/667 nm fluorescence, BSA, DTT, primary screen (AID 1130); details: 635 nm fluorescence, higher = more signal;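 further: composite of spot emission at 667 nm and signal to noise over triplicate slides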
Focal adhesion kinase 1 (Homo sapiens), sequence (Q05397 whole entry, looked up): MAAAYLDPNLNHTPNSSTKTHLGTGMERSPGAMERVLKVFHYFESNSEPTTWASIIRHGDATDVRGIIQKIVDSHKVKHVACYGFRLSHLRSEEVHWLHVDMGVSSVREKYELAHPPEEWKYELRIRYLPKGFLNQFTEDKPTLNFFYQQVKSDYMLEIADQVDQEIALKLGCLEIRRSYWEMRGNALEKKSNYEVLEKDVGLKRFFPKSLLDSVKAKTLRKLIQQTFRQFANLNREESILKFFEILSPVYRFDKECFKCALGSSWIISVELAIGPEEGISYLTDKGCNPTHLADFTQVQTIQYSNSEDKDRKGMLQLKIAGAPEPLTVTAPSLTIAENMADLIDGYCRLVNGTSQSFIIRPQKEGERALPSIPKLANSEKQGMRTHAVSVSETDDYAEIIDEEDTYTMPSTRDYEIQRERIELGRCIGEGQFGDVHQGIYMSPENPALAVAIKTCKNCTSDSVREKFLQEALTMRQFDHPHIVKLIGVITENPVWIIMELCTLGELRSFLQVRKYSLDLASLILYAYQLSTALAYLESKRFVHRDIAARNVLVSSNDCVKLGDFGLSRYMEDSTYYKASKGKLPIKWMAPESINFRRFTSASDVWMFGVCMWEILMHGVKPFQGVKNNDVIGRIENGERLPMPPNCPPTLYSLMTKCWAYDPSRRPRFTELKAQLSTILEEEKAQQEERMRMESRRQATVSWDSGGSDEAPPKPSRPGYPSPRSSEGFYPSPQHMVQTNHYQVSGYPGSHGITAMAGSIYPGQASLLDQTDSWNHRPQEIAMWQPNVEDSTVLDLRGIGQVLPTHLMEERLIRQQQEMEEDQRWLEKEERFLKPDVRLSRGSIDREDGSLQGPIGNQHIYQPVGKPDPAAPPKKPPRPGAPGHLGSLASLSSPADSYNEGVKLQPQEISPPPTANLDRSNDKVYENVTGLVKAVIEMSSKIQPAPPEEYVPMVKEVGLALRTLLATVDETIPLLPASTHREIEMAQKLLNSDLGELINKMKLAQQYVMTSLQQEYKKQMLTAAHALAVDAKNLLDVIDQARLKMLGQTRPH

[4] = test system: Fibrinogen (Alexa647-labelled); assay: Alexa647-fibrinogen binding to printed small molecules – biochemical, small-molecule microarray, 635/667 nm fluorescence, artefact control for SMM control-protein annotation, profiling panel (AID 1131); details: fibrinogen-A647 binding fluorescence, higher = more signal;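 further: z-score merges 667 nm fluorescence with per-spot signal-to-noise over triplicate slides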
[5] = target: Follistatin (Homo sapiens) (UniProt P19883); assay: FST protein binding to printed compounds – biochemical, small-molecule microarray, 635/667 nm fluorescence, primary screen (AID 1132); details: 635 nm fluorescence, higher = more signal
Follistatin (Homo sapiens), sequence (P19883 whole entry, looked up): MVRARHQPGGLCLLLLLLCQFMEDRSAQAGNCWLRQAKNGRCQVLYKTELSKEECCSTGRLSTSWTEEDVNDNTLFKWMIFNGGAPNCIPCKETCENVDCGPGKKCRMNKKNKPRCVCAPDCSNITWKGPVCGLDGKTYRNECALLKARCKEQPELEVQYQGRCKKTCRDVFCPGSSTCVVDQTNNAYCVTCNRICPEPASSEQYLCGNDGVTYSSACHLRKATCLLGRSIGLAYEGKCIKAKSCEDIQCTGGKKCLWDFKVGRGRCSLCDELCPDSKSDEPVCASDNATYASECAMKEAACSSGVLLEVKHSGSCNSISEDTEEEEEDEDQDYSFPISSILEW

[6] = target: Fibroblast growth factor 2 (Homo sapiens) (UniProt P09038); assay: basic fibroblast growth factor binding to printed compounds – biochemical, small-molecule microarray, 635/667 nm fluorescence, primary screen (AID 1133); details: FGF2, fluorescence 635/667, higher = more signal
Fibroblast growth factor 2 (Homo sapiens), sequence (P09038 whole entry, looked up): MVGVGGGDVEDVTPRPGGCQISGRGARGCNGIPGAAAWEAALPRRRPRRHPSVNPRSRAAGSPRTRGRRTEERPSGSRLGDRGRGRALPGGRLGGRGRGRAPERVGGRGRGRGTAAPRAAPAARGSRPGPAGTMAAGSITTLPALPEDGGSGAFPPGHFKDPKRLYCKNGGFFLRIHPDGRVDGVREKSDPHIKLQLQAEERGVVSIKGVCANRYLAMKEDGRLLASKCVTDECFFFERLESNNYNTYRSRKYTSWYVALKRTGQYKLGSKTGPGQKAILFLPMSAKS

[7] = JC-1 mitochondrial potential readout, lung cancer cells – cell-based, A549, JC-1 fluorescence, basal, 24 h, 100 nL, profiling panel (AID 1138); details: higher = more signal;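 further: A549 lung adenocarcinoma cells under basal conditions with no added stimulus; test concentration not given here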
Lefty1 = Lefty1 protein binding to printed compounds – biochemical, small-molecule microarray, 635/667 nm fluorescence, primary screen (AID 1139); details: fluorescence 635/667, higher = more signal
[8] = test system: wheat germ agglutinin (Triticum aestivum), Alexa647-labelled; assay: Alexa647-WGA lectin binding to printed small molecules – biochemical, small-molecule microarray, 635/667 nm fluorescence, artefact control for SMM control-protein annotation, profiling panel (AID 1140); details: WGA-A647 binding, 635 nm fluorescence, higher = more signal;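 further: score merges 667 nm feature emission with signal to noise over triplicate slides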
[9] = target: Luciferin 4-monooxygenase (Photinus pyralis) (UniProt P08659); assay: inhibition of purified Photinus pyralis luciferase – biochemical, luminescence, purified enzyme, 2006 set, primary screen (AID 1141); details: purified firefly luciferase, SteadyGlo luminescence, 30 min; higher = more signal, called active from +8 up or from −8 down;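 further: cell-free assay with purified firefly luciferase at 100 ng per well in PBS; test concentration not given here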
Luciferin 4-monooxygenase (Photinus pyralis), sequence (P08659 whole entry, looked up): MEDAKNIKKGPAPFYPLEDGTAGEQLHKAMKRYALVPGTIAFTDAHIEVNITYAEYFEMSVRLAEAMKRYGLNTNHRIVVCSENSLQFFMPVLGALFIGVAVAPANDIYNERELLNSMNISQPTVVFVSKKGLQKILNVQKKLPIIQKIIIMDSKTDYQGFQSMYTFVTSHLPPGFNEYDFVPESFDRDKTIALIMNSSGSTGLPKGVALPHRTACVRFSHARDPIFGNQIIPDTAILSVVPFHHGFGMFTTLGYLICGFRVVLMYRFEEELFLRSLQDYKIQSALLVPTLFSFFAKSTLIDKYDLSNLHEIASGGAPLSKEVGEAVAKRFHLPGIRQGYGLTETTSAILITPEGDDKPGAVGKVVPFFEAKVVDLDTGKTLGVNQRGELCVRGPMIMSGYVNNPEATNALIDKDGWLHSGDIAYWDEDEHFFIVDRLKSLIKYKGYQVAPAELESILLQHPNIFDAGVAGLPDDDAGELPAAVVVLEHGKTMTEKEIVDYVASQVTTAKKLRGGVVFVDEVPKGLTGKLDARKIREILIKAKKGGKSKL

[10] = test system: Wnt5a (protein binding on small-molecule microarray); assay: small molecules binding Wnt5a protein – biophysical, small-molecule microarray, 635/667 nm fluorescence, primary screen (AID 1142); details: 635 nm fluorescence, higher = more signal;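 further: fluorescence read at 667 nm with signal to noise per printed feature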
[11] = ATP-based viability of Huh7 replicon cells – cell-based, CellTiter-Glo luminescence, basal, 48 h, cytotoxicity control for HCV replication inhibitor project, primary screen (AID 1143); details: higher = more signal, called active from +8 up or from −8 down;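 further: Huh7 hepatoma cells carrying a hepatitis C replication reporter with no stimulus; test concentration not given here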
[12] = Pseudomonas biofilm growth suppression – PAO1 strain, BacTiter-Glo luminescence, LB-PBS, primary screen (AID 1144); details: P. aeruginosa PAO1 biofilm, 12 h, higher = more signal
[13] = basal CRE-LacZ reporter activity in PC12 – cell-based, unstimulated, primary screen (AID 1145); details: no forskolin, luminescence, 4.5 h, higher = more signal, called active from +8 up or from −8 down
[14] = forskolin-driven CRE-LacZ activity in PC12 – cell-based, CRE-LacZ reporter, forskolin-stimulated, primary screen (AID 1146); details: luminescence, 4.5 h, higher = more signal, called active from +8 up or from −8 down;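 further: PC12 cells with 6xCRE LacZ reporter stimulated by forskolin 10 µM; beta-galactosidase reporter signal reflecting CREB driven transcription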
[15] = target: Streptavidin (Streptomyces avidinii) (UniProt P22629); assay: compounds binding control protein streptavidin – biophysical, small-molecule microarray, 635/667 nm fluorescence, artefact control for SMM compound annotation, primary screen (AID 1147); details: higher = more signal;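 further: signal reflects streptavidin binding to arrayed compounds as a control protein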
Streptavidin (Streptomyces avidinii), sequence (P22629 whole entry, looked up): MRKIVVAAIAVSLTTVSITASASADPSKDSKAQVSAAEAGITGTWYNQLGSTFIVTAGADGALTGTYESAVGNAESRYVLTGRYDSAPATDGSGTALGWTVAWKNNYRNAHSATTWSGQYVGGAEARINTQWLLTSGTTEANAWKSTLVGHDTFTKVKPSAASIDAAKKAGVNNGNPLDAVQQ

[16] = probe aInhba binding on compound microarray – biochemical, small-molecule microarray, 635/667 nm fluorescence, primary screen (AID 1148); details: higher = more signal;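 further: score merges 667nm spot fluorescence with signal-to-noise for antibody binding to printed compounds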
Torsin-1A (Homo sapiens) [17] = target: Torsin-1A (Homo sapiens) (UniProt O14656); assay: TOR1A wild-type binding on microarray – cell lysate, small-molecule microarray, lysate, 635/667 nm, primary screen (AID 1149); details: COS7 hTOR1A-WT lysate, 635 nm fluorescence, higher = more signal
Torsin-1A (Homo sapiens), sequence (O14656 whole entry, looked up): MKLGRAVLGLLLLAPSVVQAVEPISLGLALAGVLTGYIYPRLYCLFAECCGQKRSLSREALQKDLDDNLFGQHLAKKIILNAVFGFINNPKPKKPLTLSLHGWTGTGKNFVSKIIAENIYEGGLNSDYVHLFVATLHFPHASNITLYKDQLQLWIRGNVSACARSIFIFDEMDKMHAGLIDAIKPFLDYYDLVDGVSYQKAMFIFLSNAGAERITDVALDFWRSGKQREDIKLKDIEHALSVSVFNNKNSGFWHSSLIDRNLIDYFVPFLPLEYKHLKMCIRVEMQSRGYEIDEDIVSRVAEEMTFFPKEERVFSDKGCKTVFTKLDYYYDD

Torsin-1A (Homo sapiens) [18] = target: Torsin-1A (Homo sapiens) (UniProt O14656); assay: torsin A mutant lysate binding on microarrays – cell lysate, small-molecule microarray, COS7 lysate, 635/667 nm fluorescence, primary screen (AID 1150); details: COS7 hTOR1A mutant lysate, 635 nm fluorescence, higher = more signal;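 further: score pools 667 nm emission and signal to noise measuring lysate protein binding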
[19] = test system: Sonic hedgehog protein (Shh); assay: Sonic hedgehog microarray binding compounds – biochemical, small-molecule microarray, 635/667 nm fluorescence, primary screen (AID 1151); details: 635 nm fluorescence, higher = more signal;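 further: Shh protein binding to compounds spotted on small-molecule microarray slides; score combines spot fluorescence intensity with signal-to-noise across triplicate slides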

CCOC(=O)c1ccc(NC(=O)O[C@H]2[C@H](OC(=O)Nc3ccc4c(c3)OCO4)[C@@H](OC(=O)Nc3ccc4c(c3)OCO4)[C@@H](OC)O[C@@H]2CO)cc1
composite z-score [1]: 2.28
composite z-score [2]: 1.22
composite z-score [3]: 0.891
composite z-score [4]: 0.992
composite z-score [5]: 1.26
composite z-score [6]: 1.12
z-score [7]: -1.05
composite z-score (Lefty1): 0.793
composite z-score [8]: 1.16
z-score [9]: -7.83 (inactive)
composite z-score [10]: 0.332
z-score [11]: -1.23 (inactive)
z-score [12]: 0.164 (inactive)
z-score [13]: 0.148 (inactive)
z-score [14]: -0.557 (inactive)
composite z-score [15]: 0.398
composite z-score [16]: 0.38
composite z-score (Torsin-1A (Homo sapiens) [17]): 0.164
composite z-score (Torsin-1A (Homo sapiens) [18]): 0.676
composite z-score [19]: 1.73

[N-]=[N+]=Nc1ccccc1[C@H]1OC(c2ccc(OCCCO)cc2)=N[C@@]1(CCS(=O)(=O)c1ccccc1)C(=O)NCCN1CCOCC1
composite z-score [1]: 1.51
composite z-score [2]: 1.26
composite z-score [3]: 0.56
composite z-score [4]: 0.938
composite z-score [5]: 1.34
composite z-score [6]: 0.471
z-score [7]: 0.162
composite z-score (Lefty1): 0.619
composite z-score [8]: 0.821
z-score [9]: -6.93 (inactive)
composite z-score [10]: 1.11
z-score [11]: -1.14 (inactive)
z-score [12]: 1.38 (inactive)
z-score [13]: -0.45 (inactive)
z-score [14]: -0.5 (inactive)
composite z-score [15]: 0.866
composite z-score [16]: 0.283
composite z-score (Torsin-1A (Homo sapiens) [17]): 0.484
composite z-score (Torsin-1A (Homo sapiens) [18]): 1.47
composite z-score [19]: 0.273

CC(CO)N1C(=O)[C@@H]2[C@H]3C(=O)OCC=C[C@H]3OC23C=CCN(CCN2CCOCC2)C(=O)[C@@H]13 (stereo not given in full)
composite z-score [1]: 1.01
composite z-score [2]: -0.549
composite z-score [3]: -0.568
composite z-score [4]: -1.3
composite z-score [5]: 0.207
composite z-score [6]: -0.443
z-score [7]: 0.659
composite z-score (Lefty1): 0.27
composite z-score [8]: 0.11
z-score [9]: -0.531 (inactive)
composite z-score [10]: 0.0471
z-score [11]: -0.62 (inactive)
z-score [12]: 1.3 (inactive)
z-score [13]: 0.463 (inactive)
z-score [14]: 0.0027 (inactive)
composite z-score [15]: -0.418
composite z-score [16]: -0.314
composite z-score (Torsin-1A (Homo sapiens) [17]): -0.829
composite z-score (Torsin-1A (Homo sapiens) [18]): -0.475
composite z-score [19]: 1.65

C=C(/C(=C/C[C@@H](OC(C)=O)c1cccc(OCCO)c1)c1cc(C(=O)OC)ccc1OC)C(C)C
composite z-score [1]: -0.422
composite z-score [2]: 0.238
composite z-score [3]: 0.543
composite z-score [4]: -0.75
composite z-score [5]: 1.12
composite z-score [6]: 1.39
z-score [7]: 0.834
composite z-score (Lefty1): 1.16
composite z-score [8]: 0.743
z-score [9]: 0.0406 (inactive)
composite z-score [10]: 0.148
z-score [11]: -1.38 (inactive)
z-score [12]: -0.251 (inactive)
z-score [13]: 3.49 (inactive)
z-score [14]: 0.32 (inactive)
composite z-score [15]: -0.19
composite z-score [16]: -0.152
composite z-score (Torsin-1A (Homo sapiens) [17]): 0.875
composite z-score (Torsin-1A (Homo sapiens) [18]): 1.36
composite z-score [19]: 1.73

CN1C(=O)C2C=CC(C(O)c3cccc(O)c3)N(Nc3ccccc3)C2C1=O (stereo not given)
composite z-score [1]: 0.71
composite z-score [2]: 0.545
composite z-score [3]: 0.214
composite z-score [4]: 0.441
composite z-score [5]: 0.214
composite z-score [6]: -0.191
z-score [7]: 1.19
composite z-score (Lefty1): 0.152
composite z-score [8]: 0.275
z-score [9]: 0.991 (inactive)
composite z-score [10]: 0.0652
z-score [11]: 0.656 (inactive)
z-score [12]: 0.373 (inactive)
z-score [13]: 0.0501 (inactive)
z-score [14]: 0.233 (inactive)
composite z-score [15]: -0.404
composite z-score [16]: 0.142
composite z-score (Torsin-1A (Homo sapiens) [17]): -0.379
composite z-score (Torsin-1A (Homo sapiens) [18]): 0.548
composite z-score [19]: -0.128

COc1ccc(C(O)C2C=CC3C(=O)N(c4ccccc4)C(=O)C3N2Nc2ccc([N+](=O)[O-])cc2)cc1 (stereo not given)
composite z-score [1]: 2.11
composite z-score [2]: 1.24
composite z-score [3]: 0.961
composite z-score [4]: 1.01
composite z-score [5]: 0.848
composite z-score [6]: -0.246
z-score [7]: 0.103
composite z-score (Lefty1): -0.344
composite z-score [8]: 1.14
z-score [9]: 0.732 (inactive)
composite z-score [10]: 0.516
z-score [11]: -0.474 (inactive)
z-score [12]: 0.403 (inactive)
z-score [13]: 0.182 (inactive)
z-score [14]: -0.298 (inactive)
composite z-score [15]: 0.789
composite z-score [16]: 1.18
composite z-score (Torsin-1A (Homo sapiens) [17]): 0.0294
composite z-score (Torsin-1A (Homo sapiens) [18]): 0.874
composite z-score [19]: -0.397

CCC(CC)C(O)C1C=CC2C(=O)N(c3ccccc3)C(=O)C2N1Nc1ccc(C(C)C)cc1 (stereo not given)
composite z-score [1]: 0.489
composite z-score [2]: 1.22
composite z-score [3]: 0.902
composite z-score [4]: 0.978
composite z-score [5]: 1.01
composite z-score [6]: 0.524
z-score [7]: -0.202
composite z-score (Lefty1): 0.0342
composite z-score [8]: 1.08
z-score [9]: -1.58 (inactive)
composite z-score [10]: 0.578
z-score [11]: -0.382 (inactive)
z-score [12]: -0.0181 (inactive)
z-score [13]: -0.136 (inactive)
z-score [14]: -0.156 (inactive)
composite z-score [15]: 0.792
composite z-score [16]: -0.0021
composite z-score (Torsin-1A (Homo sapiens) [17]): 0.393
composite z-score (Torsin-1A (Homo sapiens) [18]): 0.41
composite z-score [19]: -0.0854

CCOC(=O)C[C@H]1[C@H](OC(=O)c2cc3ccccc3oc2=O)[C@@H](NC(=O)Cc2ccc(OC)cc2)c2cc(OCCCO)ccc2N1C(=O)c1ccc2ccccc2n1
composite z-score [1]: 1.37
composite z-score [2]: 0.649
composite z-score [3]: 0.199
composite z-score [4]: 0.122
composite z-score [5]: 0.93
composite z-score [6]: 0.956
z-score [7]: -0.013
composite z-score (Lefty1): 0.838
composite z-score [8]: 0.0863
z-score [9]: 0.0113 (inactive)
composite z-score [10]: 0.34
z-score [11]: 0.0642 (inactive)
z-score [12]: 0.177 (inactive)
z-score [13]: 11.5 (active)
z-score [14]: -0.906 (inactive)
composite z-score [15]: 0.14
composite z-score [16]: 0.0275
composite z-score (Torsin-1A (Homo sapiens) [17]): 0.0518
composite z-score (Torsin-1A (Homo sapiens) [18]): 0.161
composite z-score [19]: 0.479

CN(C)CCCCNC(=O)[C@@H]1C[C@@H]2C(=O)N[C@@H](Cc3ccccc3)C(=O)N2[C@@H]1c1cccc(OCCO)c1
composite z-score [1]: 2.09
composite z-score [2]: 0.579
composite z-score [3]: -0.0323
composite z-score [4]: 0.513
composite z-score [5]: 1.33
composite z-score [6]: 1.75
z-score [7]: 1.53
composite z-score (Lefty1): 1.65
composite z-score [8]: 0.645
z-score [9]: -2.68 (inactive)
composite z-score [10]: 1.2
z-score [11]: -1.6 (inactive)
z-score [12]: -0.133 (inactive)
z-score [13]: 0.431 (inactive)
z-score [14]: -0.903 (inactive)
composite z-score [15]: -0.351
composite z-score [16]: 0.0543
composite z-score (Torsin-1A (Homo sapiens) [17]): 0.75
composite z-score (Torsin-1A (Homo sapiens) [18]): 1.54
composite z-score [19]: 1.55

COCCCNC(=O)[C@]1(CCS(=O)(=O)c2ccccc2)N=C(c2ccc(OCCCO)cc2)O[C@@H]1c1ccccc1CN=[N+]=[N-]
composite z-score [1]: 3.31
composite z-score [2]: 1.25
composite z-score [3]: 1.44
composite z-score [4]: 0.986
composite z-score [5]: 1.32
composite z-score [6]: 0.803
z-score [7]: 0.705
composite z-score (Lefty1): 0.144
composite z-score [8]: 1.45
z-score [9]: -0.842 (inactive)
composite z-score [10]: 1.31
z-score [11]: -0.635 (inactive)
z-score [12]: 0.267 (inactive)
z-score [13]: -0.781 (inactive)
z-score [14]: -0.969 (inactive)
composite z-score [15]: 2.07
composite z-score [16]: 0.424
composite z-score (Torsin-1A (Homo sapiens) [17]): 1.35
composite z-score (Torsin-1A (Homo sapiens) [18]): 0.738
composite z-score [19]: 0.36
